ALDH1A1 inh = blocks purified human ALDH1A1 activity; actives 7.3% (n = 220,000); Potency, µM (highest dose often 75.3 µM), for inactives: at the highest dose activity, negative = inhibition, hits mostly inhibitors; P00352; Purified ALDH1A1, NADH fluorescence, propionaldehyde substrate;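 further: potency means the concentration at half of the fitted maximal effect; plate controls were no enzyme wells and a reference inhibitor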
HPGD block = HPGD (human) dehydrogenase inhibition. P15428. purified HPGD, NADH fluorescence kinetic, PGE2 substrate. Potency, µM, for inactives: at the highest dose activity change, negative = inhibition, actives largely listed as inhibitors. actives 4.3% (n = 150,000). AID 894; further: potency means the concentration at half of the fitted maximal effect
Target sequence (P15428 whole entry, looked up): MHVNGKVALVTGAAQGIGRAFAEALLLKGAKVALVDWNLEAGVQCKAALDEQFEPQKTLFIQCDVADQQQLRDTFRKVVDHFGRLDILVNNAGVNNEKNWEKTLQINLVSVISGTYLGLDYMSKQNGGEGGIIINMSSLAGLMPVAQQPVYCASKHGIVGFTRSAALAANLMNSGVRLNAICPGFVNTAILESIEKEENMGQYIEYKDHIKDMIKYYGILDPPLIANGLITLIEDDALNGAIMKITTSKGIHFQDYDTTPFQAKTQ
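NADH formation kinetics: reaction with 30 uM PGE2 and 1 mM NAD+ (final), 20 nM enzyme, Tris-HCl pH 8 with Tween 20, after 15 min compound preincubation at room temperature. Fluorescence change, last versus first of five reads.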
PNC inhibitor = inhibitors of perinucleolar compartment assembly; activity change (PNC), negative = inhibition, % at 10 µM; PC3M PTB-GFP, PNC prevalence imaging, 16 h; active compounds read low; actives 3.1% (n = 140,000);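 active means readout at or below -70, meaning at least 70% loss of cells showing the perinucleolar compartment, a nuclear body marking cancer cells; inconclusive means readout between -30 and a set limit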;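 further: plate controls were DMSO wells for no effect and camptothecin positive control wells for full effect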
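Read-out is percentage of cells bearing a perinucleolar compartment, from automated 20x imaging of fixed, Hoechst-stained PC3M PTB-GFP cells. Cells were seeded 4 h, then exposed 16 h to compound (23 nl of library stock) in duplicate plates.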
An asterisk follows results filed as active; [ ] = remark or other dose. Rows were chosen to be rich in hits. Some 11% of all compounds tested hit in one or more screens of this group. Unless noted, the call rests on the fitted dose curve; in most records, active means well fitted inhibition curve with a large enough effect (not every such curve was filed as active); inconclusive means small, poorly fitted or top-dose-only effect, or another doubt; inactive means no such curve, though single readings can be large or run the other way. Unless noted, on the % scale 0 is the no-effect control and ±100 the full control effect.

What do the screens show for `C/C(=N\NC(=O)C(N)=O)c1cccc([N+](=O)[O-])c1`?
ALDH1A1 inh: 0.8%

How did COc1ccc(N/N=C(\C=N\O)C(=O)c2ccc(OC)cc2)cc1 do in these assays?
ALDH1A1 inh: inconclusive; HPGD block: -25.3%; PNC inhibitor: -112.1*

What do the screens show for `CCN1CCN(C(=O)CSc2cc(=O)n(CC)c3ccccc23)CC1`?
ALDH1A1 inh: 6.0%; HPGD block: inconclusive; PNC inhibitor: 52.2

What do the screens show for `CCN1CCc2c(sc(NC(=S)NC(=O)c3ccc(Cl)cc3)c2C(N)=O)C1`?
ALDH1A1 inh: 10µM*

How did COc1ccc(CC(=O)Nc2cccc(-c3ccc4nncn4n3)c2)cc1OC do in these assays?
ALDH1A1 inh: 7.4%

What do the screens show for `CCC(C)OC(=O)c1cc(C)nc2c(Br)cc(Br)cc12` (stereo unspecified)?
ALDH1A1 inh: -0.7%; HPGD block: -7.1%; PNC inhibitor: -100.0*

What do the screens show for `CC(C)(C)SCCNC(=O)CN(c1ccccc1)S(=O)(=O)c1ccccc1`?
ALDH1A1 inh: -4.0%

Results for C=CC#CC[N+]1(CC#Cc2ccccc2)CCOCC1 ?
ALDH1A1 inh: inconclusive; HPGD block: 25.1µM*; PNC inhibitor: -13.7

What do the screens show for `CCCCN1C(=O)CC(Sc2ccccc2C(=O)O)C1=O` (stereo unspecified)?
ALDH1A1 inh: inconclusive; HPGD block: 2.5%; PNC inhibitor: inconclusive

Results for CCN(CC)C(=O)N1CCn2c(nc3ccccc32)C1 ?
ALDH1A1 inh: 5.7%; HPGD block: -4.5%; PNC inhibitor: 25.7

What do the screens show for `COc1ccc(C(=O)/C=C2\NCC3c4ccccc4CCN3C2=O)cc1` (stereo unspecified)?
ALDH1A1 inh: 7.94µM*; HPGD block: 28.2µM*; PNC inhibitor: -28.0

What do the screens show for `COC(=O)c1ccccc1NC(=O)C(C)Oc1ccccc1` (stereo unspecified)?
ALDH1A1 inh: 7.2%; HPGD block: -5.1%; PNC inhibitor: inconclusive

What do the screens show for `Cc1ccccc1-n1c(-c2cccnc2)n[nH]c1=S`?
ALDH1A1 inh: -4.4%; HPGD block: -11.0%; PNC inhibitor: 5.0

What do the screens show for `COCCn1c(=O)c(-c2ccc(F)cc2)nc2cnc(Oc3ccc(OC)cc3)nc21`?
ALDH1A1 inh: inconclusive; HPGD block: -13.2%

How did CCCCN1C(=O)c2ccc(C(=O)NCCN3C(=O)S/C(=C\c4cccnc4)C3=O)cc2C1=O do in these assays?
ALDH1A1 inh: 1.26µM*; HPGD block: -16.4%; PNC inhibitor: 48.3

Results for CCOc1ccc(/C=N/Nc2ccccn2)cc1OC ?
ALDH1A1 inh: 5.2%

Results for O=c1c(/C=N/OCc2ccc(Cl)cc2Cl)c[nH]n1-c1cccc(Cl)n1 ?
ALDH1A1 inh: 3.9%

Results for C#CCOC(=O)C[N+](C)(C)CC#Cc1ccccc1 ?
ALDH1A1 inh: 12.1%

Results for CCc1ccccc1N/C(=N\S(=O)(=O)c1ccccc1)C(F)(F)F ?
ALDH1A1 inh: inconclusive; HPGD block: -4.7%; PNC inhibitor: 1.0

How did S=C(NCc1ccco1)Nc1cccc(Cl)c1 do in these assays?
ALDH1A1 inh: inconclusive; HPGD block: 11.2µM*; PNC inhibitor: -21.1

How did COc1cc(N)c(Cl)cc1C(=O)OCCCN1CCCCC1 do in these assays?
ALDH1A1 inh: 2.0%; HPGD block: -10.9%

How did COc1ccc(NC(=O)c2[nH]c(C)c(C(C)=O)c2C)cc1Cl do in these assays?
ALDH1A1 inh: -2.0%; HPGD block: -13.5%; PNC inhibitor: -9.6

What do the screens show for `O=C(NCCCO)C(=O)NCc1ccncc1`?
ALDH1A1 inh: 7.9%

How did Cc1ccccc1Oc1ccc(NC(=O)C2CC=CCC2C(=O)O)cc1 (stereo unspecified) do in these assays?
ALDH1A1 inh: 2.24µM*; HPGD block: 1.3%; PNC inhibitor: -82.9*

Results for CN(C)c1nc(OCCNC(=O)Nc2ccccc2)nc(N2CCCCC2)n1 ?
ALDH1A1 inh: 0.891µM*

Results for Cc1ccc(C(NC(=O)N2CCCC2)C(Cl)Cl)cc1F (stereo unspecified) ?
ALDH1A1 inh: 11.2µM*

From PubChem BioAssay
